# In PubChem BioAssay (NCATS):
# Where “and” joins values, the source holds several entries; their conditions need not be identical. Equal values may be shown once. Records with an inconclusive call do not appear. Calls of active or inactive are those of the source. Unless noted, the call rests on the fitted dose curve; in most records, active means well fitted curve in the direction sought with a large enough effect; inconclusive means small, poorly fitted or top-dose-only effect, or another doubt; inactive means no such curve, though single readings can be large; an effect the other way counts as inactive or inconclusive.
# Assays:
# [1] = AP1 Signaling Pathway (AID 357; active means well fitted curve in either direction with a large enough effect, not every such curve was filed as active; further: on the % scale 0 is the no-effect control and ±100 the full control effect); settings: ME-180 AP-1-bla reporter, EGF-induced, beta-lactamase ratio, 5 h
# Summary of the method: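 AP-1-bla ME-180 cells with beta-lactamase reporter under AP-1 response element, stimulated with EC50 EGF; compounds titrated, 5 hours at 37 degrees Celsius. CCF4 read at 460/530 nm ratio; positive and negative modulators judged by AC50.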
# [2] = target: Cytochrome P450 1A2 (Homo sapiens) (UniProt P05177); test: p450-cyp1a2 (AID 410; calls by dose curve; further: potency means the concentration at half of the fitted maximal effect;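 on activity change, negative = inhibition: -100% = full effect of reference inhibitor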); settings: recombinant CYP1A2, luciferin-ME demethylation, luminescence; series mostly up to 57 µM
# Sequence of Cytochrome P450 1A2 (Homo sapiens) (P05177 whole entry, looked up): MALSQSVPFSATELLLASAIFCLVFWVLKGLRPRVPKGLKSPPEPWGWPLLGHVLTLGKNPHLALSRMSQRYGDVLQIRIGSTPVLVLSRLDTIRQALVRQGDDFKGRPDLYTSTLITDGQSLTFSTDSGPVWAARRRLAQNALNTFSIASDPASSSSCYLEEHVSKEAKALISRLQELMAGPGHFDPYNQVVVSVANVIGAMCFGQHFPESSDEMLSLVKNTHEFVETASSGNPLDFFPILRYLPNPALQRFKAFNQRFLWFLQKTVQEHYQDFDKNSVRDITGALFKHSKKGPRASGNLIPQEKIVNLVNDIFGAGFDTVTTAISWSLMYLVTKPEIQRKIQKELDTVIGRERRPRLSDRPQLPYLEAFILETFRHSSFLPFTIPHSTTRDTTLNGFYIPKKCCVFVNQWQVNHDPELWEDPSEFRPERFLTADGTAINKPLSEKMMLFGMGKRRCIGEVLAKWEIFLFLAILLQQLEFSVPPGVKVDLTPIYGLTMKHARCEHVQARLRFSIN
# Summary of the method: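 Inhibition was calculated relative to 57 uM furafylline (full inhibition). The reaction used human CYP1A2 at 20nM with Luciferin-ME at its Km, 100uM, driven by an NADPH-regenerating system for 60 min at room temperature.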
# [3] = NFAT Signaling Pathway (AID 444; active means well fitted curve in either direction with a large enough effect, not every such curve was filed as active;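 further: carbachol stimulus at about its EC50 of 1 µM final; on the % scale 0 is the no-effect control and ±100 the full control effect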); settings: Jurkat NFAT-bla M1, carbachol, beta-lactamase ratio, 5 h
# Summary of the method: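 Jurkat cells with NFAT-driven β-lactamase reporter and co-expressed M1 receptor, stimulated with carbachol (final 1 uM, ~EC50), compound titration, 5 h at 37 °C. CCF4 loaded 1 h at RT; 460/530 nm ratio gave %activity and AC50.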
# [4] = Stat Signaling Pathway (AID 446; active means well fitted curve in either direction with a large enough effect, not every such curve was filed as active;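 further: ME-180 cervical cancer cells given 40 pM IL-6 alongside compound; SIE-controlled beta-lactamase reporter measured as 460/530 nm FRET emission ratio; on the % scale 0 is the no-effect control and ±100 the full control effect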); settings: ME-180 (cervical carcinoma) SIE beta-lactamase reporter, IL-6 stimulated, 5 h
# Summary of the method: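 IL-6/STAT signaling read in ME-180 cells via an SIE beta-lactamase reporter. Stimulus was 40 pM IL-6 (its AC50) for 5 hrs, so both activation and inhibition register.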
# [5] = target: Mitogen-activated protein kinase 10 (Mus musculus) (UniProt Q61831); test: JNK3 AlphaScreen Assay (AID 530; active means well fitted curve in either direction with a large enough effect, not every such curve was filed as active;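 further: kinase came from lysate of stimulated human HepG2 cells; signal reports phosphorylation of biotinylated GST-cJun 1-79 at Ser73 with 10 µM ATP; on the % scale 0 is the no-effect control and ±100 the full control effect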); settings: JNK3 lysate, c-Jun phosphorylation; series mostly up to 57.1 µM
# Summary of the method: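 qHTS format: compounds tested as titrations against IL-1beta/TNF-alpha-activated HepG2 lysate JNK3 with biotin-GST-cJun substrate and 10 uM ATP at room temperature. Loss of anti-phospho-cJun AlphaScreen signal indicates inhibition.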
# [6] = target: 3',5'-cyclic-AMP phosphodiesterase 4B (Homo sapiens) (UniProt Q07343); test: qHTS Assay for Inhibitors of PDE-IV (AID 607; active means well fitted activation curve with a large enough effect in the main read-out, with a control signal flat, not every such curve was filed as active; further: % of control where 0% means no effect); settings: HEK293 ACTOne CNG channel cells, membrane potential fluorescence; series mostly up to 22.9 µM
# Sequence of 3',5'-cyclic-AMP phosphodiesterase 4B (Homo sapiens) (Q07343 whole entry, looked up): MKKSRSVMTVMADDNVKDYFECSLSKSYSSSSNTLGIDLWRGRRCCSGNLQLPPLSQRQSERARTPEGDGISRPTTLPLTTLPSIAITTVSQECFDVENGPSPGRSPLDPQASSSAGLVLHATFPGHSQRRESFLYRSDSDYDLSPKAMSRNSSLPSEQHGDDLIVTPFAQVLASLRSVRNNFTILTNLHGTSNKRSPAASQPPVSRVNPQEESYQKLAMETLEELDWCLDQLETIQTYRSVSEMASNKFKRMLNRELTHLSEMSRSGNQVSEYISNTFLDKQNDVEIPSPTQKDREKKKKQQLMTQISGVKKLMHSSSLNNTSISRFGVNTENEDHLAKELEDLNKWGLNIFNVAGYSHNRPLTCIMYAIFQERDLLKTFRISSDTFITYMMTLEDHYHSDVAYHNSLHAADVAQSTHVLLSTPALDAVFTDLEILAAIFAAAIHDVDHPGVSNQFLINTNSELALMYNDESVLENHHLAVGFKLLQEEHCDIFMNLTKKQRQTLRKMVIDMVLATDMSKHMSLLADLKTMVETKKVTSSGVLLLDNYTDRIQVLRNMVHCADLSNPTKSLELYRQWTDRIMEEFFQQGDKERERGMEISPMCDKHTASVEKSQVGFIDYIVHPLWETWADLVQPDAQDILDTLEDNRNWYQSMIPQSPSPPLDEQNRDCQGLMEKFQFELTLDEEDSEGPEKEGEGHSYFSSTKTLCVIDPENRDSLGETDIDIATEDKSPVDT
# Summary of the method: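 Live HEK293 cells with a modified cyclic nucleotide-gated (CNG) channel report intracellular cAMP via membrane-potential dye fluorescence (ex 535/em 590 nm). Endogenous PDE-IV was targeted. Compounds were tested at up to 22.9 uM final; RO 20-1724 100 uM served as control.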
# [7] = target: Pyruvate kinase (Leishmania mexicana) (UniProt Q27686); test: qHTS Validation Assay for Inhibitors of Leishmania Mexicana Pyruvate Kinase (AID 945);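 further: 0% = DMSO only neutral control wells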; settings: purified L. mexicana pyruvate kinase, enzyme activity, E451W mutant enzyme; series mostly up to 57.5 µM
# Sequence of Pyruvate kinase (Leishmania mexicana) (Q27686 2-499 E452W): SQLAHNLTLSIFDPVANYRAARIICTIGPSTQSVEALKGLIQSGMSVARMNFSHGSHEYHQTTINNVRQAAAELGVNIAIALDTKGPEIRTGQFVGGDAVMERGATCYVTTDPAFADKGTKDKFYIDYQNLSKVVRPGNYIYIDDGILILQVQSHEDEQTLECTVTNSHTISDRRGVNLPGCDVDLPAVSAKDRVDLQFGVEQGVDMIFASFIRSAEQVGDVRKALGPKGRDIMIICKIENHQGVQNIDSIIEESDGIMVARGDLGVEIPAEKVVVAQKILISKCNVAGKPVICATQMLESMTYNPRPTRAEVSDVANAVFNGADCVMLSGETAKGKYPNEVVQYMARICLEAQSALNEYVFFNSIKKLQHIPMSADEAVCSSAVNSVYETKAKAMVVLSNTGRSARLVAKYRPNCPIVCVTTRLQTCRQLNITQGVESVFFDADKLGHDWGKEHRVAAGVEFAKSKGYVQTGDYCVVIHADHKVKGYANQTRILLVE
# Summary of the method: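 Eight-point qHTS titrations in triplicate, data normalized to DMSO neutral control. Reaction: 0.2 nM LmPYK E451W mutant, 0.5 mM PEP, 0.1 mM ADP, 7 mM MgCl2, pH 7.2, one hour at room temperature; luminescent ATP detection.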
# [8] = target: Pyruvate kinase PKM (Homo sapiens) (UniProt P14618); test: qHTS Assay for Activators of Human Muscle Pyruvate Kinase (AID 954; active means well fitted curve in the direction sought with a large enough effect, not every such curve was filed as active;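 further: 0% = uninhibited enzyme and -100% = no enzyme or full thiadiazolimine inhibition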); settings: purified human muscle pyruvate kinase, luciferase-coupled luminescence, 1 h; series mostly up to 57.5 µM
# Sequence of Pyruvate kinase PKM (Homo sapiens) (P14618 whole entry, looked up): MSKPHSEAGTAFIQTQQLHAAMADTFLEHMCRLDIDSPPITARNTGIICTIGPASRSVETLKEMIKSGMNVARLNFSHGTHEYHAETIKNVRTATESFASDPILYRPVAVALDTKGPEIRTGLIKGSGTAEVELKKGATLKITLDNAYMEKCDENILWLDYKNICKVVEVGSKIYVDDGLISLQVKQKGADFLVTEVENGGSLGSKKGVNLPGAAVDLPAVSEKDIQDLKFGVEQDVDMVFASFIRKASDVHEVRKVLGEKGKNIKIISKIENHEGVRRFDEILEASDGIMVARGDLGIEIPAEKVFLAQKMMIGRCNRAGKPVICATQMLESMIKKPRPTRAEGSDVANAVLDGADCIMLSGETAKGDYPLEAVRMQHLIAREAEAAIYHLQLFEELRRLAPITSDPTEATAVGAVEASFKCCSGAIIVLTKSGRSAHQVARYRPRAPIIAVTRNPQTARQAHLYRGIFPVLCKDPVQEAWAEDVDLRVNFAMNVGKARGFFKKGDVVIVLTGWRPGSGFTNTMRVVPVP
# Summary of the method: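 Enzyme was run at intermediate activity so both inhibitors and activators could be detected. ATP formed from ADP and PEP by 0.1 nM human PKM2 during a 1 h room-temperature incubation was quantified by coupled luciferase luminescence.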
# [9] = target: Alpha-galactosidase A (Homo sapiens) (UniProt P06280); test: Counterscreen for Glucocerebrosidase Inhibitors: qHTS Assay for Human alpha-Galactosidase at pH 4.5 (AID 992); settings: purified enzyme, fluorogenic substrate; series mostly up to 76.9 µM; further: 0% is about no effect
# Summary of the method: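 Read-out is 4-methylumbelliferone fluorescence (365 nm excitation, 440 nm emission) after a pH 10 NaOH/glycine stop. Reactions held 2 nM enzyme and 80 uM substrate at pH 4.5 for 20 min at room temperature.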
# [10] = target: alpha-glucosidase (Oryza sativa, rice) (UniProt Q653V4); test: Counterscreen for Glucocerebrosidase Inhibitors: qHTS Assay for Rice alpha-Glucosidase at pH 5.0 (AID 997); settings: rice alpha-glucosidase enzyme activity; series mostly up to 76.9 µM;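 further: 0% = full activity with enzyme and -100% = basal without enzyme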
# Summary of the method: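 Rice alpha-glucosidase (4 nM final) with 400 uM 4-methylumbelliferyl-alpha-D-glucopyranoside in citrate buffer pH 5.0, 20 min at room temperature, stopped at pH 10; fluorescence 365/440 nm, compounds 0.7 nM–77 uM, AC50 from Hill fits.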
# [11] = qHTS Assay for Lipid Storage Modulators (AID 1519; calls by dose curve); settings: Drosophila S3 cells, BODIPY lipid droplet/cell ratio, laser cytometry, cells loaded with oleic acid
# Summary of the method: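 Cells seeded at 5,000 per well were treated with compounds over a concentration series and loaded with oleic acid (400 uM, as added). Lipid droplet fluorescence (488 nm excitation, 500-530 nm channel) was read by laser-scanning cytometry and normalized to 20 uM Triacsin C.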
# [12] = target: Ubiquitin carboxyl-terminal hydrolase 1 (Homo sapiens) (UniProt O94782); test: Inhibitors of USP1/UAF1: Pilot qHTS (AID 504865); settings: purified USP1/UAF1, Ub-rhodamine cleavage fluorescence; series mostly up to 54.9 µM;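 further: rhodamine fluorescence freed from ubiquitin-rhodamine substrate followed over time; top concentration of the series differs between compounds; on the % scale 0 is the no-effect control and ±100 the full control effect; nearly all actives have a fitted effect of over 35% in size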
# Sequence of Ubiquitin carboxyl-terminal hydrolase 1 (Homo sapiens) (O94782 whole entry, looked up): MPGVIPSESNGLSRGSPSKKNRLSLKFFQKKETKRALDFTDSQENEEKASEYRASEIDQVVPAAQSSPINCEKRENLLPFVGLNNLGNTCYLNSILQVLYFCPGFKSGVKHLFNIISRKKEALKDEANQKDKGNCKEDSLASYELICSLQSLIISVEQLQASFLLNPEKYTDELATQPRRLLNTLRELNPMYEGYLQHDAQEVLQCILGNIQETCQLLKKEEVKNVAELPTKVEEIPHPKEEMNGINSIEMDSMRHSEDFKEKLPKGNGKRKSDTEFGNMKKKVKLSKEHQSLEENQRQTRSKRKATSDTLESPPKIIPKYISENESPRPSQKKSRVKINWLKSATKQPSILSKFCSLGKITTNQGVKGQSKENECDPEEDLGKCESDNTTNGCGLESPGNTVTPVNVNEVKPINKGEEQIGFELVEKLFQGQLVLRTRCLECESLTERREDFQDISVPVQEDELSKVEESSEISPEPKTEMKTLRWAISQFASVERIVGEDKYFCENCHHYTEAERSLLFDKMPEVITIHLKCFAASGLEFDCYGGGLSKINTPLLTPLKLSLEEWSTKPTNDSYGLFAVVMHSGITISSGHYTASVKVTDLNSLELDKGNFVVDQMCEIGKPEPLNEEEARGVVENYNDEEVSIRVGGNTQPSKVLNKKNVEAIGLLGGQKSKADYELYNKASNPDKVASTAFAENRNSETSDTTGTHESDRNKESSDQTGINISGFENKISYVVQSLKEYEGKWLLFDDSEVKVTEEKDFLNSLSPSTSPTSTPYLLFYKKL
# Summary of the method: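 USP1/UAF1 complex at 1 nM preincubated 15 min at room temperature with compound, then Ub-Rho substrate added at 150 nM final. Fluorescence (480/540 nm) read kinetically in 50 mM HEPES pH 7.8, 0.5 mM EDTA, 1 mM TCEP, 0.1 mg/ml BSA, 0.01% Tween-20.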
# [13] = target: Glucocorticoid receptor (Homo sapiens) (UniProt P04150); test: GR-GFP Redistribution (AID 450;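 active means compounds whose dose series gives a full or clear partial fitted curve of increased nuclear translocation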; further: potency means the concentration at half of the fitted maximal effect); settings: U2OS GR-GFP nuclear translocation, laser cytometry, 2 h
# Sequence of Glucocorticoid receptor (Homo sapiens) (P04150 whole entry, looked up, the tested form may be a part): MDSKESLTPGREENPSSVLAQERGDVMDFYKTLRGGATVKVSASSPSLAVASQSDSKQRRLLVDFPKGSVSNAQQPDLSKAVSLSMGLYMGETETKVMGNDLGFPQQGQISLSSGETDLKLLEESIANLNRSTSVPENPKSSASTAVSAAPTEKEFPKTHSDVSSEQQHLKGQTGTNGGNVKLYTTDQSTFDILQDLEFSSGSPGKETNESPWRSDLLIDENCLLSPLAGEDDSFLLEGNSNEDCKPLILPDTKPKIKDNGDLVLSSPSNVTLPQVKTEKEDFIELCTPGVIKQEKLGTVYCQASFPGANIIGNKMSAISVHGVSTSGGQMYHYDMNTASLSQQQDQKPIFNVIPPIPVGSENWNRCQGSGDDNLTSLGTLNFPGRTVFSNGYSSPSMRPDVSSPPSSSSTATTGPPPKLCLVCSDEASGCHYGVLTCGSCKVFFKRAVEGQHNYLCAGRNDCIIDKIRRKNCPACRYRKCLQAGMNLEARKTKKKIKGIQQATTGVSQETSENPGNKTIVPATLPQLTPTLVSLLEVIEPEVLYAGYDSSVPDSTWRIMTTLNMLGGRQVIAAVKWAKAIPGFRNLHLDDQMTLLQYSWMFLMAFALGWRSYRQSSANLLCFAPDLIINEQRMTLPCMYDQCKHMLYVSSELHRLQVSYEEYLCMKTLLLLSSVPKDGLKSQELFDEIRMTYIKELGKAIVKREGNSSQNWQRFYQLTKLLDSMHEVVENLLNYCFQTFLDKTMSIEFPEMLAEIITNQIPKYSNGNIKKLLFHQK
# [14] = target: Glucocorticoid receptor (Homo sapiens) (UniProt P04150); test: GR-EFC Redistribution (AID 451; calls by dose curve; further: potency means the concentration at half of the fitted maximal effect); settings: CHO-K1 GR-EFC translocation, beta-gal luminescence, 2 h
# Summary of the method: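 CHO-K1 cells expressing nuclear EA and GR-ED fragments of b-gal; compounds titrated up to 46 uM final, 2 h at 37 C. GR nuclear translocation read as complemented b-gal luminescence after 1 h RT detection.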
# [15] = target: Lysosomal acid glucosylceramidase (Homo sapiens) (UniProt P04062); test: Glucocerebrosidase-p2 (AID 348; in the data active means potency below about 10 µM; further: potency means the concentration at half of the fitted maximal effect); settings: purified GBA, blue fluorogenic substrate, 40 min
# Summary of the method: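 Compounds titrated from 0.6 nM upwards against 0.2 nM enzyme in pH 5.9 citric acid/KH2PO4, taurocholate, tween-20; blue fluorogenic substrate 80 uM, 40 min room temperature, stopped and read Ex 365/Em 440 for AC50.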
# [16] = target: ATP-dependent 6-phosphofructokinase (Trypanosoma brucei brucei) (UniProt O15648); test: qHTS Assay to Find Inhibitors of T. brucei phosphofructokinase: hit validation (AID 492961); settings: T. brucei PFK, ADP-Glo luminescence; series mostly up to 24.3 µM
# Sequence of ATP-dependent 6-phosphofructokinase (Trypanosoma brucei brucei) (O15648 whole entry, looked up): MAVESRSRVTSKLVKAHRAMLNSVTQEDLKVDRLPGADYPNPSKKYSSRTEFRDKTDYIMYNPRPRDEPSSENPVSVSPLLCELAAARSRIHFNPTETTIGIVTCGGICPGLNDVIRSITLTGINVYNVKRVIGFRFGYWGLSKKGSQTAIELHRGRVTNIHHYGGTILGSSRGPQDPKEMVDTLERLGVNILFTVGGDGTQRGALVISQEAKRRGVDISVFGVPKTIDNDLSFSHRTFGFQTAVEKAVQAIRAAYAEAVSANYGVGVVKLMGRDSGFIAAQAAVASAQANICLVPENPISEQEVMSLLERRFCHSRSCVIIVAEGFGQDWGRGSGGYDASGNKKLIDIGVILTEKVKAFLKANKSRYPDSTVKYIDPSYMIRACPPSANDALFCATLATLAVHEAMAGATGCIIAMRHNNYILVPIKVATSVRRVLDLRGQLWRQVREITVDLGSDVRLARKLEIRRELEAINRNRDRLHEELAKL
# Summary of the method: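 Inhibition of parasite PFK is measured as reduced ADP formation, quantified via luciferase after ATP depletion. Assay used 0.1 mM ATP, 0.5 mM F6P, 1.25 nM enzyme, 45 min incubation.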
# [17] = target: Luciferin 4-monooxygenase (Photinus pyralis) (UniProt P08659); test: Biochemical firefly luciferase enzyme assay for NPC (AID 624030);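 further: purified P. pyralis luciferase at 10 nM with luciferin and ATP substrate; 0% = DMSO and -100% = full luciferase inhibition by PTC124 control; nearly all actives have a fitted effect of over 70% in size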; settings: purified P. pyralis luciferase, luminescence, 5 min; series mostly up to 58.6 µM
# Sequence of Luciferin 4-monooxygenase (Photinus pyralis) (P08659 whole entry, looked up): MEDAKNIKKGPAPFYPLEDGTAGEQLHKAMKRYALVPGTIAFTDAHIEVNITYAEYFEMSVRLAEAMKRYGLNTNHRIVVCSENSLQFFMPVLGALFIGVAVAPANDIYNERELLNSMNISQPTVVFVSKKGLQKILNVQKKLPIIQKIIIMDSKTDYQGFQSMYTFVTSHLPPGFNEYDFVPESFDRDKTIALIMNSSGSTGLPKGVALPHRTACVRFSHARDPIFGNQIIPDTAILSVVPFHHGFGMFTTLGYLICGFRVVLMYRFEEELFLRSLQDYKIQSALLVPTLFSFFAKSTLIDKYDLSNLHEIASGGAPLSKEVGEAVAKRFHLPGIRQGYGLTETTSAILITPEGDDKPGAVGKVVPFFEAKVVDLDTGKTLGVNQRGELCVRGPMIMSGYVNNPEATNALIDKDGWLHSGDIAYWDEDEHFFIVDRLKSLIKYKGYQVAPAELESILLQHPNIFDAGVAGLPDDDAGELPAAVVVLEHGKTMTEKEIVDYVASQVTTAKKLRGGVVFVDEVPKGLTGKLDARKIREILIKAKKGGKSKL
# Summary of the method: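 Purified P. pyralis luciferase at 10 nM in 50 mM Tris Acetate (final), luminescence read within 5 minutes of enzyme addition to compounds. Activity normalised to PTC124 versus DMSO; concentration-response curves classed by r2, magnitude and activity.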
# [18] = qHTS profiling for inhibitors of Plasmodium falciparum proliferation (AID 504749);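 further: 0% = DMSO vehicle and full inhibition = artemisinin control; nearly all actives have a fitted effect of over 60% in size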; settings: P. falciparum in erythrocytes, SYBR Green DNA, 72 h, at 28.7 µM (top of the series)
# Summary of the method: (§1)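 Readout was DNA-dye fluorescence from lysed cultures, ex 485/em 535 nm. Parasitized red cells had grown 72 h with compound; data scaled between 0.29 uM artemisinin and DMSO wells and corrected using vehicle-only plates.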
# [19] = test system: AS120; test: as above; settings: P. falciparum in erythrocytes, SYBR Green DNA, 72 h; series mostly up to 28.7 µM
# Summary of the method: as §1
# [20] = test system: CP250; test: as above; settings: P. falciparum in erythrocytes, SYBR Green DNA, 72 h; series mostly up to 12.8 µM
# Summary of the method: as §1
# [21] = measured here: cell count channel max response
# [22] = measured here: lipid channel max response
# [23] = at 7.69 µM (top of the series) unless noted
smiles,measurement,setting,value
CN1C(=O)CC[C@@H]1c1cccnc1,"activity change, negative = inhibition",[1]; at 17.2 µM (top of the series),10.4% (inactive)
same,"activity change, negative = inhibition",[1]; at 38 µM (top of the series),-5.74% (inactive)
same,Potency,[2],inactive
same,"activity change, negative = inhibition",[3]; at 17.2 µM (top of the series),1.15% (inactive)
same,"activity change, negative = inhibition",[3]; at 38 µM (top of the series),1.74% (inactive)
same,"activity, negative = inhibition",[4]; at 17.2 µM (top of the series),-1.06% (inactive)
same,"activity, negative = inhibition",[4]; at 38 µM (top of the series),17.2% (inactive)
same,Potency,[5],inactive
same,Potency,[6],inactive
same,outcome,[7],inactive
same,outcome,[8],inactive
same,outcome,[9],inactive
same,outcome,[10],inactive
same,"activity change, negative = inhibition",[11]; at 25.7 µM (top of the series),0.0072% (inactive)
same,max response,[11]; [21],5.39%
same,max response,[11]; [22],2.29%
same,Potency,[12],inactive
C[C@@]12CC[C@@H]3c4ccc(O)cc4CC[C@H]3[C@H]1CC[C@H]2O,"activity change, negative = inhibition",[1]; at 17.2 µM (top of the series),-5.6% (inactive)
same,"activity change, negative = inhibition",[1]; at 38 µM (top of the series),-13.9% (inactive)
same,Potency,[2],10 µM (active) and 5.01 µM (active)
same,"activity change, negative = inhibition",[3]; at 17.2 µM (top of the series),-19.1% (inactive)
same,"activity change, negative = inhibition",[3]; at 38 µM (top of the series),-4.36% (inactive)
same,"activity, negative = inhibition",[4]; at 17.2 µM (top of the series),-28.8% (inactive)
same,"activity, negative = inhibition",[4]; at 38 µM (top of the series),-19.1% (inactive)
same,Potency,[13],> 46 µM (inactive) and > 20.6 µM (inactive)
same,Potency,[14],> 46 µM (inactive) and > 20.6 µM (inactive)
same,Potency,[5],inactive
same,Potency,[6],inactive
same,"activity change, negative = inhibition",[11]; at 25.7 µM (top of the series),-0.875% (inactive)
same,max response,[11]; [21],-11.7%
same,max response,[11]; [22],-11.1%
same,Potency,[12],inactive
Cc1cccc(CNc2ncnc3ccc(-c4cccc(NS(C)(=O)=O)c4)cc23)c1,Potency,[15],> 11.4 µM (inactive)
same,"activity change, negative = inhibition",[3]; [23],12.3% (inactive)
same,"activity, negative = inhibition",[4]; [23],-1.79% (inactive)
same,Potency,[13],> 46 µM (inactive)
same,Potency,[14],> 46 µM (inactive)
same,Potency,[5],inactive
same,Potency,[6],inactive
same,"activity change, negative = inhibition",[11]; at 57.5 µM (top of the series),-4.87% (inactive)
same,max response,[11]; [21],-15.4%
same,max response,[11]; [22],-18.6%
CC[C@]1(C)CC(=O)NC1=O,"activity change, negative = inhibition",[1]; at 17.2 µM (top of the series),1.25% (inactive)
same,"activity change, negative = inhibition",[1]; at 38 µM (top of the series),0.0779% (inactive)
same,Potency,[2],inactive
same,"activity change, negative = inhibition",[3]; at 17.2 µM (top of the series),5.72% (inactive)
same,"activity change, negative = inhibition",[3]; at 38 µM (top of the series),0.552% (inactive)
same,"activity, negative = inhibition",[4]; at 17.2 µM (top of the series),2.02% (inactive)
same,"activity, negative = inhibition",[4]; at 38 µM (top of the series),10.7% (inactive)
same,Potency,[13],> 46 µM (inactive) and > 20.6 µM (inactive)
same,Potency,[14],> 46 µM (inactive) and > 20.6 µM (inactive)
same,Potency,[5],inactive
same,Potency,[6],inactive
same,outcome,[7],inactive
same,outcome,[8],inactive
same,outcome,[9],inactive
same,outcome,[10],inactive
same,"activity change, negative = inhibition",[11]; at 25.7 µM (top of the series),0.986% (inactive)
same,max response,[11]; [21],2.27%
same,max response,[11]; [22],7.01%
same,outcome,[16],inactive
same,Potency,[12],inactive
same,outcome,[17],inactive
same,"activity, negative = inhibition",[18]; parasite line A,10.6% (inactive)
same,"activity, negative = inhibition",[18]; parasite line B,5.48% (inactive)
same,Potency,[19],inactive
same,Potency,[20],inactive
CN1[C@@H]2CC[C@H]1CC(OC(=O)[C@@H](O)c1ccccc1)C2 (stereo partly specified),Potency,[15],> 11.4 µM (inactive)
same,"activity, negative = inhibition",[4]; at 7.69 µM (top of the series),-3.56% (inactive)
same,"activity, negative = inhibition",[4]; at 17.2 µM (top of the series),8.85% (inactive)
same,Potency,[5],inactive
same,Potency,[6],inactive
same,outcome,[7],inactive
same,outcome,[8],inactive
same,outcome,[9],inactive
same,outcome,[10],inactive
same,"activity change, negative = inhibition",[11]; at 25.7 µM (top of the series),2.61% (inactive)
same,max response,[11]; [21],4.94%
same,max response,[11]; [22],8.69%
same,outcome,[16],inactive
same,Potency,[12],inactive
same,outcome,[17],inactive
same,"activity, negative = inhibition",[18]; parasite line A,-3.65% (inactive) and -0.465% (inactive)
same,"activity, negative = inhibition",[18]; parasite line B,7.89% (inactive) and -12.1% (inactive)
same,Potency,[19],inactive
same,Potency,[20],inactive
